Screens as filed in PubChem BioAssay.
LDHA block – inhibitors of human lactate dehydrogenase A; P00338; purified LDHA, NADH/diaphorase-resazurin fluorescence; hits give low values; activity change, % (values are at about 110 or 230 µM); 480,000 tested, 0.15% active; in the data active means activity change below about -30%; inconclusive means mostly about -25% to -30%;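 further: plate controls were DMSO wells for no effect and wells without enzyme for full effect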
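Resorufin fluorescence (ex540/em590), read at 0 and 20 min after diaphorase/resazurin addition, reports the NADH left after a 5 min room-temperature reaction of 2 nM human LDH5 with 0.06 mM NADH and 0.2 mM pyruvate.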
PINK1 modulator – modulators of PINK1 expression; PINK1 immunofluorescence, high-content cytometry, 24 h; Potency, µM (doses to about 76.6 µM), inactives show top-dose activation (PINK1 increase), most hits filed as activators; 410,000 tested, 0.2% active; active means well fitted activation curve with a large enough effect; inconclusive means small, poorly fitted or top-dose-only effect; cell line not stated here; further: potency means the concentration at half of the fitted maximal effect; % of control where 0% means no effect; nearly all actives have a fitted effect of over 65% in size
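Compound titrations (5 concentrations, 24 h) on a stable cell line; DMSO and CCCP controls. Endpoint: fixed-cell PINK1 immunofluorescence with mitochondrial, cell and nuclear markers, scanned by microplate cytometer.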
PTHR1 ag – agonists of human PTHR1 parathyroid hormone receptor; Q03431; HEK293 GP2 PTHR1 cells, GloSensor cAMP luminescence, 1 h; Potency, µM (doses to about 115 µM), inactives show at the highest dose activation, usual class: activators; 410,000 tested, 0.075% active; further: potency means the concentration at half of the fitted maximal effect; nearly all actives have a fitted effect of over 55% in size
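HEK-293-derived GP2 cells expressing PTHR1 and a GloSensor cAMP reporter, 3,000/well, plated overnight, given luciferin plus IBMX (each 0.5 mM as added) for 1 h at 37 °C, then compound for 1 h at 37 °C. Luminescence was read after 15 min at room temperature.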
Vif-APOBEC3G blk – Vif-A3G binding inhibition; Q9HC16; 410,000 tested, 0.076% active; HeLa A3G-eYFP + Vif (tagged APOBEC3G with the HIV-1 protein that degrades it), YFP fluorescence, overnight; Potency, µM (titrated, usually from 46.1 µM), for the others: top-dose activity, negative = active, usual class: inhibitors; further: potency means the concentration at half of the fitted maximal effect; on the % scale 0 is the no-effect control and ±100 the full control effect; nearly all actives have a fitted effect of over 60% in size
Target sequence (Q9HC16 whole entry, looked up): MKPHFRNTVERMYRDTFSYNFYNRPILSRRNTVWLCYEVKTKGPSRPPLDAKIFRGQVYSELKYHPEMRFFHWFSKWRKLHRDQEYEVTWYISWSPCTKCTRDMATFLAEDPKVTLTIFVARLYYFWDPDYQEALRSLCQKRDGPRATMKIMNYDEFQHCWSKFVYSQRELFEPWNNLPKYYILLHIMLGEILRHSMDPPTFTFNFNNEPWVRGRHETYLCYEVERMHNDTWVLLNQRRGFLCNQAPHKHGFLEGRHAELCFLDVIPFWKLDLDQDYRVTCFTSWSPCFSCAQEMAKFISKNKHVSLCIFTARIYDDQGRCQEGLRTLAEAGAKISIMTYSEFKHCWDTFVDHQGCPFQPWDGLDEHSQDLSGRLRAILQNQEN
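HeLa cells stably expressing Vif and C-terminally eYFP-tagged A3G, seeded overnight at 37 deg C, then exposed to compound by pintool overnight at 37 deg C. Rise in yellow fluorescence (Ex 488/Em 500-530, Acumen) marks blocked Vif-driven A3G degradation.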
IDH1 R132H inh – inhibitors of human mutant IDH1 R132H; IDH1-R132H enzyme, NADPH consumption, diaphorase/resazurin fluorescence; Potency, µM (highest dose often 76.6 µM), without a hit: at the highest dose activity change, negative = inhibition, usual class: inhibitors; 390,000 tested, 0.093% active; AID 602179; further: potency means the concentration at half of the fitted maximal effect; on the % scale 0 is the no-effect control and ±100 the full control effect; nearly all actives have a fitted effect of over 65% in size
Target sequence (O75874 whole entry R132H, stated change not applied): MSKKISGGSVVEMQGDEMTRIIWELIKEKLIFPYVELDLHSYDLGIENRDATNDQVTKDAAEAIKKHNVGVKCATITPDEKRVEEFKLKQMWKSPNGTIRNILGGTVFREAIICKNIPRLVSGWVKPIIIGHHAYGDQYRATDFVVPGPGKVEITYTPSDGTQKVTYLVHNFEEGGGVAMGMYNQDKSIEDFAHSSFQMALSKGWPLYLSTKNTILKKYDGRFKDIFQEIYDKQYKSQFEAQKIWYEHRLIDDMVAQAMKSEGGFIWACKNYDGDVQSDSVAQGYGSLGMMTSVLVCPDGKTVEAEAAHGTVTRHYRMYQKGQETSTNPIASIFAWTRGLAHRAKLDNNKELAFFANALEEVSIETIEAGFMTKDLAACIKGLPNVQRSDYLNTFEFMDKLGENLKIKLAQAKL
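IDH1-R132H (0.5 ug/mL) preincubated 30 min with compound, then NADPH (0.016 mM) and alpha-KG (2 mM) added; 80 min at RT, pH 7.5. Remaining NADPH coupled via diaphorase/resazurin to fluorescence (540/590 nm); concentration-response curves normalized to no-enzyme control.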
Vif-APOBEC3F blk – Vif-A3F binding inhibition. HeLa A3F-eYFP + Vif (tagged APOBEC3F with the HIV-1 protein that degrades it), YFP fluorescence increase. Potency, µM (top dose mostly 46.1 µM), for the others: at the top dose activity, negative = active. 390,000 tested, 0.2% active; further: potency means the concentration at half of the fitted maximal effect; % of control where 0% means no effect; nearly all actives have a fitted effect of over 65% in size
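HeLa cells stably expressing Vif plus C-terminally eYFP-tagged A3F were seeded, incubated overnight at 37 deg C, dosed with compound, incubated overnight again at 37 deg C. Yellow fluorescence (Ex 488/Em 500-530) reported blocked Vif-mediated A3F-eYFP degradation.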
Starred values were filed as active, the others as inactive; i = inactive; ? = inconclusive; nt = no result given; [ ] = another dose, or the depositor's remark. Hits are enriched below; roughly 0.59% of the tested compounds scored in any of these assays. Unless noted, the call rests on the fitted dose curve; in most records, active means well fitted curve in the direction sought with a large enough effect; inconclusive means small, poorly fitted or top-dose-only effect, or another doubt; inactive means no such curve, though single readings can be large; an effect the other way counts as inactive or inconclusive.

SMILES	LDHA block	PINK1 modulator	PTHR1 ag	Vif-APOBEC3G blk	IDH1 R132H inh	Vif-APOBEC3F blk
Cc1ncoc1C(=O)Nc1ccc(Oc2ccccc2)cc1	-3	-5%[38.3 µM]	i	0%	1%	-10%
CS(=O)(=O)c1cccc(C(=O)Nc2ccc(-c3ccccc3)cc2)c1	13	nt	nt	nt	nt	nt
C[n+]1c(-c2ccccc2)cc2c(=Cc3ccccc3)c3ccccc3n21	33	?	-41%	-13%	-6%	-11%
O=c1[nH]c(=S)[nH]c2c1C(c1ccc(Br)cc1)c1c([nH]c(=S)[nH]c1=O)O2	-77*	1%	i	-13%	0%	7%
O=S(=O)(c1ccc(N2CCN(Cc3cccc4ccccc34)CC2)nc1)N1CCCC1	3	nt	nt	nt	nt	nt
COc1ccc(/C=N/NC(=O)c2[nH]nc3c2CCc2ccccc2-3)cc1OC	0	7%	-60%	3.2µM*	-15%	-4%
CSc1nnc(C)c(/C=C/Nc2ccc(F)cc2)n1	-1	3%	i	-20%	7%	-14%
O=C(CN1CCN(c2cc(-c3nc4ccccc4s3)c3ccccc3n2)CC1)N1CCOCC1	7	nt	nt	nt	nt	nt
Cc1ccc(CNC(=O)Cc2c(C)c3c(cc(C)c4c(C)coc43)oc2=O)cc1	-5	0%	16µM*	12%	-3%	1%
N=c1n(CC(=O)c2ccc([N+](=O)[O-])cc2)c2ccccc2n1Cc1ccccc1	-2	?	i	?	11%	13µM*
COc1ccccc1NC(=O)Cn1cnc2sc(C(=O)Nc3cc(OC)c(OC)c(OC)c3)c(C)c2c1=O	-1	3%	23%	-1%	-10%	-11%
ClCC1NCC(c2ccccc2Cl)c2c1[nH]c1ccccc21 (stereo not drawn)	2	16%	-12%	?	5%	22µM*
CC1CCc2c(sc(NC(=O)CSc3ncnc4ccccc34)c2C#N)C1 (stereo not drawn)	-6	nt	nt	nt	nt	nt
c1ccc(CNCC(c2ccccc2)N2CCCC2)cc1 (stereo not drawn)	1	nt	nt	nt	nt	nt
CCc1nc2ccccc2n(CCOCCn2c(=O)c(CC)nc3ccccc32)c1=O	-6	10µM*	-14%[57.5 µM]	-4%	8%	-7%
O=c1c2cc(F)ccc2sn1-c1ccccc1Cl	-43*	0%	-50%	-12%	0%	-11%
Nc1nc(SCc2ccccc2Cl)nc2nc3c(cc12)CCCC3	-3	15%[38.3 µM]	i	?	-3%	?
Cc1ccc(C(=O)N2CCN(c3cccc(C(F)(F)F)c3)CC2)s1	6	nt	nt	nt	nt	nt
COc1ccc(/C=C2/SC(=S)N(CC(=O)O)C2=O)cc1OCc1ccc(Cl)cc1	-1	3%	-27%	6%	-1%	0%
CCn1c(O)c(/C=N/N=C/c2ccc(OC)cc2)c2cc(C3=NNC(=O)CC3)ccc21	-9	?	i	?	4%	4.5µM*
CCCCCCCn1c2c(c(=N)c3ccccc31)CCC2	-17	20µM*	-43%	-7%	18%	2%
CCCCCCCCCCCC(=O)Nc1cccc(C)c1C	6	nt	nt	nt	nt	nt
O=[N+]([O-])c1ccc(N2CCN(S(=O)(=O)c3ccccc3)CC2)c2cccnc12	-4	2%	-13%	-2%	1%	-3%
COc1ccc(N=Cc2c(O)n(-c3cccc(C)n3)c(=O)c3ccccc23)c(OC)c1	-4	45µM*	i	?	-4%	10µM*
N=c1c2c(n(Cc3ccc(Br)cc3)c3c1CCC3)CCCC2	-1	35µM*	-24%	10%	7%	1%
SMILES	LDHA block	PINK1 modulator	PTHR1 ag	Vif-APOBEC3G blk	IDH1 R132H inh	Vif-APOBEC3F blk
O=c1[nH]c(/C=C/c2ccc(Br)cc2)nc2ccccc12	2	4%	-21%	0%	10%	4%
COc1cc(C(=O)OCC(=O)NC2CCC(C)CC2)cc(Cl)c1OC (stereo not drawn)	8	nt	nt	nt	nt	nt
CCCCOC(=O)c1ccc(Nc2nc3ccccc3nc2NS(=O)(=O)c2ccccc2)cc1	1	nt	nt	nt	nt	nt
COc1ccc(S(=O)(=O)N2CCC(N3CCN(c4ccccc4OC)CC3)CC2)cc1	-32*	-1%	-12%	-1%	5%	4%
Cc1cc(Cl)ccc1NC(=O)COc1ncnc2ccc(Br)cc12	6	nt	nt	nt	nt	nt
COc1ccc(-c2c(NC(=O)c3cccs3)n(C)c3ccccc3c2=O)cc1OC	-3	nt	nt	nt	nt	nt
O=S(=O)(c1ccc(NC(=S)NC23CC4CC(CC(C4)C2)C3)cc1)N1CCCCC1	-2	18µM*	-31%	4%	10%	6%
COc1cc(OC)cc(C(=O)N/N=C(\C)CC(=O)Nc2ccccn2)c1	2	5%	-1%	3.5µM*	0%	-3%
Cc1ccc(NC(=O)N2CC=C(c3c[nH]c4ccccc34)CC2)cc1Cl	2	1%	-36%	?	9%	?
c1ccc(N=c2nc(-c3ccccc3)n(-c3ccccc3)s2)cc1	1	16µM*	nt	-11%	nt	nt
C/C(=N/NC(=O)c1ccc2c(c1)OCO2)c1ccc(Br)s1	-33*	6%	i	-1%	7%	0%
CC1=C(C)CC(C(=O)Nc2ccc3c(c2)CCC3)C(C(=O)O)C1 (stereo not drawn)	14	nt	nt	nt	nt	nt
Cc1ccc(-c2n[nH]c3c2C(c2cccc(O)c2)N(c2ccc(C(=O)O)cc2)C3=O)cc1 (stereo not drawn)	-3	1%	-17%	-1%	7%	7%
Cc1cc(SCC(=O)NC2(C#N)CCCCCC2)nc2ccccc12	8	nt	nt	nt	nt	nt
COc1cccc(-c2nn(-c3ccccc3)cc2C(=O)O)c1	-6	1%	?	-3%	8%	3%
COc1ccccc1N1CCN(CC(=O)Nc2ccc(CN3CCCCC3)cc2)CC1	-46*	nt	i	-3%	2%	-1%
Cc1cc(C)c(S(=O)(=O)/N=C2/C=C(Sc3ncn[nH]3)C(=O)c3ccccc32)cc1C	39	1%	-11%	?	16%	7.1µM*
CCCCCCCC(=O)N/N=C/c1ccc([N+](=O)[O-])o1	-14	6%	-25%	?	-8%	-27%
CCCC1C2CN(C(C)C)CC=C2C(C#N)=C(N)C1(C#N)C#N (stereo not drawn)	12	10µM*	-35%[57.5 µM]	1%	?	-7%
COc1cccc(N2CCN(Cc3nc4scc(-c5ccccc5)c4c(=O)[nH]3)CC2)c1	-4	2%	-27%	8.9µM*	6%	-20%
Cn1cc(/C=C/c2ccnc3ccccc23)c2ccccc21	-1	0%	nt	10µM*	nt	nt
CCCCc1c(C)[nH]n(-c2nc(C)c(C(=O)Nc3cccc(OC)c3)s2)c1=O	-36*	nt	nt	nt	nt	nt
C=CCc1cccc2cc(C(=O)NCc3cccnc3)c(=O)oc12	-4	nt	i	-8%	6%	0%
